This note sets out measurements from PubChem BioAssay.

Each structure is given as a SMILES string.

Sequence of Concanavalin-A (Canavalia ensiformis) (P02866 whole entry, looked up): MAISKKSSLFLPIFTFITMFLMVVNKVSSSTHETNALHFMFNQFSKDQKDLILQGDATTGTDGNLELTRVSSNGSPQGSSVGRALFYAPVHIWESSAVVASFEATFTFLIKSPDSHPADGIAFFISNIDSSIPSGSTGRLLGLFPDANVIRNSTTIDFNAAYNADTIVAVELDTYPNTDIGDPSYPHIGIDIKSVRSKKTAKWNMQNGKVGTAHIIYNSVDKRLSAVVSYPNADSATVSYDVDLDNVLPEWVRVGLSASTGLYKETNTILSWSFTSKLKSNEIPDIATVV

The assay addresses Concanavalin-A (Canavalia ensiformis) (UniProt P02866). As to the kind of experiment: compounds binding concanavalin A lectin – biochemical, small-molecule microarray, Alexa647 label, 635 nm, artefact control for SMM control protein annotation, primary screen (AID 1127).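 Further: z combines 667 nm emission intensity with signal-to-noise across three replicate slides.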 As to conditions: ConA-A647 binding fluorescence, higher = more signal.
As for `O=C1O[C@H](c2ccccc2)[C@H](c2ccccc2)N2[C@H]1[C@@H](C(=O)NC[C@H](O)c1ccccc1)[C@]1(C(=O)Nc3ccc(C#CC4=CCCCC4)cc31)[C@H]2c1ccc(OCCO)cc1`, the composite z-score was determined as 1.11.
As for `COc1cc(Cc2cc3c(c(CCc4ccccc4)n2)[Si](C(C)C)(C(C)C)OC3)cc(OC)c1OC`, the composite z-score was 0.255.
Regarding `CO[C@H]1O[C@H](CO)[C@@H](OC(=O)CCc2ccccc2)[C@@H]2OC(=O)[C@H](Cc3cccc(Br)c3)C/C=C/C[C@@H](Cc3cccc(Br)c3)C(=O)O[C@@H]12`, the composite z-score was 0.014.
Turning to `Cc1ccc(S[C@]2(C(=O)NCCCN(C)C)CC(=O)N(C3CCCCC3)[C@@H]2c2ccc(CO)cc2I)cc1`, the composite z-score was -1.49.
As for `COC(=O)[C@@]1(Cc2ccccc2CN=[N+]=[N-])N=C(c2ccc(OCCCO)cc2)O[C@H]1c1ccccc1N=[N+]=[N-]`, the composite z-score is 0.544.
`CO[C@@H]1COC(=O)[C@H](C)NC(=O)CC=C[C@@H](C)[C@H](OC)COC(=O)[C@H](C)NC(=O)CC=C[C@H]1C` gave a composite z-score of 0.44.
`COCCOC(=O)N1C(=O)[C@@]2(c3cc(C#CCNC(N)=O)ccc31)[C@H](c1ccc(OCCO)cc1)N1[C@H](c3ccccc3)[C@H](c3ccccc3)OC(=O)[C@H]1[C@@H]2C(=O)Nc1nc2ccccc2s1` showed a composite z-score of 0.915.
Under `C=CC[C@@]1(C(=O)N2CCOCC2)N=C(c2ccc(OCCCO)cc2)O[C@@H]1c1ccccc1` stands -0.226; under `COc1cc2c(cc1OC)CN(C(=O)[C@H]1[C@@H]3C(=O)O[C@@H](c4ccccc4)[C@@H](c4ccccc4)N3[C@@H](c3ccc(O)cc3)[C@]13C(=O)Nc1ccc(C#CC4(O)CCCCCC4)cc13)CC2`, 1.13.
For `O=C/C=C/c1ccccc1Cl`, the composite z-score turned out to be 0.0241.
As to `C=CCC(OC(C)=O)[C@@H]1[C@@H](N(Cc2cccc3ccccc23)C(=O)Cc2ccc(F)cc2)c2cc(OCCCO)ccc2N1C(=O)Cc1ccc2ccccc2c1` (stereo partly specified), the composite z-score is -1.5.
In the case of `CC(=O)NCCCC[C@@H]1NC(=O)[C@@H]2C[C@H](C(=O)NCCCCCNC(=O)CS)[C@H](c3ccc(O)cc3)N2C1=O`, the composite z-score is -0.579.
Regarding `C[N+](C)(C)CCCCNC(=O)[C@@H]1C[C@@H]2C(=O)N3CCC[C@H]3C(=O)N2[C@@H]1c1cccc(OCCO)c1`, the composite z-score was 0.909.
Consider `O=C(NCC(O)CO)[C@]1(Cc2ccccc2)N=C(c2ccc(OCCCO)cc2)O[C@@H]1c1ccccc1` (stereo partly specified), for which the composite z-score is 0.922.
`COC(=O)Cn1c(C(=O)N2CCCC2)cc2c1C[C@H]1CN(C(=O)c3ccccc3)[C@@](Cc3ccccc3)(C(=O)OC)[C@@H]21` had a composite z-score of 0.831.
Next, `CCOC(=O)[C@H]1C/C=C/C[C@H](C(=O)OCC)C(=O)O[C@H]2[C@@H](OC)O[C@H](CO)[C@@H](OC(=O)Nc3ccc(Br)cc3)[C@@H]2OC1=O`: 1.09; `CO[C@@H]1COC(=O)[C@@H]2CCCN2C(=O)CC=C[C@@H](C)[C@H](OC)COC(=O)[C@@H]2CCCN2C(=O)CC=C[C@H]1C`: -0.512.
Under `COCCOC(=O)N1C(=O)[C@@]2(c3cc(C#CCCO)ccc31)[C@H](c1ccc(O)cc1)N1[C@H](c3ccccc3)[C@H](c3ccccc3)OC(=O)[C@H]1[C@@H]2C(=O)Nc1nc2ccccc2s1` stands 1.17.
Next, `COc1cc2c(cc1OC)CN(C(=O)[C@@H]1[C@H]3C(=O)O[C@H](c4ccccc4)[C@H](c4ccccc4)N3[C@H](c3ccccc3OCCO)[C@@]13C(=O)Nc1ccccc13)CC2`: 0.997; `COc1ccc([Si](C)(C)[C@H]2[C@H](CCO)O[C@@]3(C(=O)N(Cc4ccc(N5CCCCC5=O)cc4)c4ccccc43)[C@@H]2C)cc1`: 1.12.
For the molecule `CCCCO[C@H]1C[C@H]2C(Br)=C[C@@]1(CO)C(=O)[C@]21CO1`, the composite z-score is 0.153.
Next, `CCOC(=O)C[C@H]1[C@H](OC(=O)c2ccccc2-c2ccccc2)[C@@H](NC(=O)C2CCCCC2)c2cc(OCCCO)ccc2N1C(=O)c1ccccc1`: 0.404.
As to `CO[C@H]1COC(=O)[C@H](C)NC(=O)CC=C[C@@H](C)[C@H](NS(=O)(=O)c2ccc(C)cc2)COC(=O)[C@@H](OCc2ccccc2)C=C[C@@H]1C`, the composite z-score is -0.333.
Consider `CC(C)CNC(=O)[C@@]1(C)c2ccccc2C(=O)N(Cc2ccc(OC(F)(F)F)cc2)[C@H]1c1ccc(CO)cc1`, for which the composite z-score was -1.74.
Regarding `CC(C)C[C@@H]1NC(=O)[C@H]2C[C@@H](C(=O)NCCCCCC[N+](C)(C)C)[C@@H](c3ccc(O)cc3)N2C1=O`, the composite z-score stood at 0.452.
Under `C=CC[C@@]1(C(=O)NCC(O)CO)N=C(c2ccc(OCCCO)cc2)O[C@@H]1c1ccccc1CN=[N+]=[N-]` (stereo partly specified) stands -0.304.
